In the supplement of paper PMC10849652:
Of roughly 8,800 targets only a part is listed; those with a hit were picked by preference. About 0.5% of all pairs of compound and target were hits.

Assays:
Test in all cases: log2 fold change, soluble protein after heating vs DMSO (PISA); higher = thermal stabilisation; K562 lysate, 10 uM; active = over 0.2 and 3.5 SD of the protein, either way, in both replicates (recomputed)
alvocidib = compound: CN1CC[C@H](c2c(O)cc(O)c3c(=O)cc(-c4ccccc4Cl)oc23)[C@H](O)C1 [alvocidib]
Summary of the method: (§1)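 Soluble protein was defined as the supernatant remaining after 21,000xg for 90 min, following pooling of heated aliquots and adjustment to 0.5% NP-40 at 4°C. Before that, crude K562 extract at 1 mg/mL protein in PBS pH 7.4 with 1 mM MgCl2 was treated with 10 μM compound for 30 min and heated for 3 min across 48°C-58°C. Quantification used TMTpro 16plex LC-MS/MS with channel sums equalised, and values are log-two fold changes in thermal stability relative to solvent controls from duplicates.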

Tubastatin A = compound: CN1CCc2c(c3ccccc3n2Cc2ccc(C(=O)NO)cc2)C1 [Tubastatin A]
Summary of the method: as §1

[1] = compound: CNC(=O)C1=CC=CC=C1NC2=NC(=NC=C2Cl)NC3=C(C=C(C=C3)N4CCOCC4)OC
Summary of the method: as §1

defactinib = compound: CNC(=O)c1ccc(Nc2ncc(C(F)(F)F)c(NCc3nccnc3N(C)S(C)(=O)=O)n2)cc1 [defactinib]
Summary of the method: as §1

[2] = compound: CNc1nc(-c2ccc3c(N)n[nH]c3c2)cc(N2C[C@@H](C(=O)NC3CCCCC3)CC[C@H]2C)n1
Summary of the method: as §1

encorafenib = compound: COC(=O)N[C@@H](C)CNc1nccc(-c2cn(C(C)C)nc2-c2cc(Cl)cc(NS(C)(=O)=O)c2F)n1 [encorafenib]
Summary of the method: as §1

[3] = compound: COC(=O)[C@H](CCSC)NC(=O)C1=C(C=C(C=C1)NC[C@H](CS)N)C2=CC=CC=C2
Summary of the method: as §1

alisertib = compound: COc1cc(Nc2ncc3c(n2)-c2ccc(Cl)cc2C(c2c(F)cccc2OC)=NC3)ccc1C(=O)O [alisertib]
Summary of the method: as §1

[4] = compound: COc1cc2nc(-c3cc(F)ccc3O)nc(N[C@@H]3CNC[C@H]3C(C)(C)O)c2cc1OC
Summary of the method: as §1

gefitinib = compound: COc1cc2ncnc(Nc3ccc(F)c(Cl)c3)c2cc1OCCCN1CCOCC1 [gefitinib]
Summary of the method: as §1

lapatinib = compound: CS(=O)(=O)CCNCc1ccc(-c2ccc3ncnc(Nc4ccc(OCc5cccc(F)c5)c(Cl)c4)c3c2)o1 [lapatinib]
Summary of the method: as §1

pictilisib = compound: CS(=O)(=O)N1CCN(Cc2cc3nc(-c4cccc5[nH]ncc45)nc(N4CCOCC4)c3s2)CC1 [pictilisib]
Summary of the method: as §1

crizotinib = compound: C[C@@H](Oc1cc(-c2cnn(C3CCNCC3)c2)cnc1N)c1c(Cl)ccc(F)c1Cl [crizotinib]
Summary of the method: as §1

[5] = compound: C[C@H](C1=CC=C(C=C1)C(=O)NC2=C3C=CNC3=NC=C2)N
Summary of the method: as §1

duvelisib = compound: C[C@H](Nc1ncnc2nc[nH]c12)c1cc2cccc(Cl)c2c(=O)n1-c1ccccc1 [duvelisib]
Summary of the method: as §1

gandotinib = compound: Cc1cc(Nc2cc(CN3CCOCC3)c3nc(C)c(Cc4ccc(Cl)cc4F)n3n2)n[nH]1 [gandotinib]
Summary of the method: as §1

tozasertib = compound: Cc1cc(Nc2cc(N3CCN(C)CC3)nc(Sc3ccc(NC(=O)C4CC4)cc3)n2)n[nH]1 [tozasertib]
Summary of the method: as §1

doramapimod = compound: Cc1ccc(-n2nc(C(C)(C)C)cc2NC(=O)Nc2ccc(OCCN3CCOCC3)c3ccccc23)cc1 [doramapimod]
Summary of the method: as §1

bafetinib = compound: Cc1ccc(NC(=O)c2ccc(CN3CC[C@H](N(C)C)C3)c(C(F)(F)F)c2)cc1Nc1nccc(-c2cncnc2)n1 [bafetinib]
Summary of the method: as §1

[6] = compound: Cc1cccc(CC(=O)N2CCc3c2ccc(-c2cn(C)c4ncnc(N)c24)c3F)n1
Summary of the method: as §1

Measured: log2 fold change

TPD52L2 isoform 7 (UniProt O43399)
active: gandotinib 0.222
inactive: alvocidib -0.043 | Tubastatin A 0.062 | [1] -0.005 | defactinib 0.023 | [2] 0.086 | encorafenib -0.026 | [3] 0.008 | alisertib -0.01 | [4] 0.037 | gefitinib 0.02 | lapatinib 0.039 | pictilisib 0.003 | crizotinib 0.095 | [5] -0.124 | duvelisib -0.022 | tozasertib 0.043 | doramapimod 0.03 | bafetinib 0.139 | [6] 0.057

TIAL1 isoform 2 (UniProt Q01085)
Chain of UniProt Q01085 (Q01085 whole entry, looked up): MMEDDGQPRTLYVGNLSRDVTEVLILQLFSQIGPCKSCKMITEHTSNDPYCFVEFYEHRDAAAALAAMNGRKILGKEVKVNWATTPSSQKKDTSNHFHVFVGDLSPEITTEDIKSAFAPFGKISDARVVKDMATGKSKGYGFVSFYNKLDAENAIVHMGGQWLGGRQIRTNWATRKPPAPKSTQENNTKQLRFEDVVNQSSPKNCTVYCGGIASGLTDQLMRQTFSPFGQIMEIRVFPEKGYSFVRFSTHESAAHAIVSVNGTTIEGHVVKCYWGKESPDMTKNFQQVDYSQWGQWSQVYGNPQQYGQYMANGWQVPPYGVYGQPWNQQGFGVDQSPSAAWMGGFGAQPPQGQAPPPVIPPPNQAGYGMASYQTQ
inactive: alvocidib -0.005 | Tubastatin A 0.05 | [1] -0.015 | defactinib 0.006 | [2] -0.005 | encorafenib 0.009 | [3] -0.053 | alisertib 0.027 | [4] 0.013 | gefitinib 0.041 | lapatinib -0.013 | pictilisib -0.063 | crizotinib 0.038 | [5] -0.024 | duvelisib -0.014 | gandotinib 0.054 | tozasertib 0.011 | doramapimod 0.007 | bafetinib 0 | [6] 0.001

TUBGCP2 isoform 4 (UniProt Q9BSJ2)
inactive: alvocidib -0.007 | Tubastatin A -0.008 | [1] 0.053 | defactinib 0.032 | [2] 0.003 | encorafenib 0.045 | [3] -0.026 | alisertib 0.021 | [4] 0.017 | gefitinib -0.018 | lapatinib -0.008 | pictilisib -0.029 | crizotinib -0.119 | [5] 0.08 | duvelisib -0.001 | gandotinib -0.087 | tozasertib 0.002 | doramapimod 0.033 | bafetinib 0.002 | [6] 0.009

THADA (UniProt Q6YHU6)
inactive: alvocidib -0.002 | Tubastatin A -0.165 | [1] 0.008 | defactinib 0.014 | [2] -0.013 | encorafenib 0.022 | [3] 0.031 | alisertib 0.01 | [4] 0.012 | gefitinib 0.001 | lapatinib -0.042 | pictilisib -0.06 | crizotinib -0.073 | [5] -0.041 | duvelisib -0.02 | gandotinib -0.064 | tozasertib -0.003 | doramapimod -0.002 | bafetinib -0.041 | [6] 0.086

UBL4A (UniProt P11441)
Chain of UniProt P11441 (P11441 whole entry, looked up): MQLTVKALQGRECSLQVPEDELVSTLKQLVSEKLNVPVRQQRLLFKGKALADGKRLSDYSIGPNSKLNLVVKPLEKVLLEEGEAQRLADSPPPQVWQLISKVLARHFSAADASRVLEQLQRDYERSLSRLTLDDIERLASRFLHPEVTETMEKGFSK
inactive: alvocidib 0.016 | Tubastatin A -0.039 | [1] -0.015 | defactinib 0.006 | [2] -0.008 | encorafenib 0.046 | [3] -0.043 | alisertib 0.018 | [4] -0.059 | gefitinib -0.033 | lapatinib -0.003 | pictilisib -0.057 | crizotinib 0.112 | duvelisib 0.007 | gandotinib -0.157 | tozasertib 0.076 | doramapimod -0.029 | bafetinib -0.044 | [6] -0.06
active: [5] 0.253

TTMP isoform 3 (UniProt Q5BVD1)
Chain of UniProt Q5BVD1 (Q5BVD1 whole entry, looked up): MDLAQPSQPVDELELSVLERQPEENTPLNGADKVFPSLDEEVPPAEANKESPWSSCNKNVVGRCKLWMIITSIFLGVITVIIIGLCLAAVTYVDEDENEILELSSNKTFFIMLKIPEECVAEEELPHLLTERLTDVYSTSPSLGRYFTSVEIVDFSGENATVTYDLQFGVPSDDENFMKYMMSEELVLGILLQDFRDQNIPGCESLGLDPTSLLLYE
inactive: alvocidib -0.347 | Tubastatin A 0.24 | [1] -0.105 | defactinib -0.088 | [2] 0.36 | encorafenib -0.06 | [3] 0.06 | alisertib 0.119 | [4] 0.129 | gefitinib 0.02 | lapatinib -0.1 | pictilisib 0.013 | crizotinib -0.241 | duvelisib 0.138 | gandotinib 0.384 | tozasertib -0.022 | doramapimod 0.137 | bafetinib -0.197 | [6] 0.47
active: [5] -0.618

TERF2IP (UniProt Q9NYB0)
Chain of UniProt Q9NYB0 (Q9NYB0 whole entry, looked up): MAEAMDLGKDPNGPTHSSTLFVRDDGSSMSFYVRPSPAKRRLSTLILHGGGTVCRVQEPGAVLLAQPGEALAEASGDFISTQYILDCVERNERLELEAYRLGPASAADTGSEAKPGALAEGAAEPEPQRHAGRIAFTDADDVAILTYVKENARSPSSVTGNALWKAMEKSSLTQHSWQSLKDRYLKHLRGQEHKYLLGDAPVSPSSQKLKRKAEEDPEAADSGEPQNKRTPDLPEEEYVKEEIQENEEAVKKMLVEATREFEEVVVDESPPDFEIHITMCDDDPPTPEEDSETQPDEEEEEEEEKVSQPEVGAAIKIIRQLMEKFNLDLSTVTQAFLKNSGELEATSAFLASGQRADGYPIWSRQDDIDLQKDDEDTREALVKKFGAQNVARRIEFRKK
active: [5] 0.249
inactive: alvocidib 0.087 | Tubastatin A 0.014 | [1] 0.009 | defactinib -0.008 | [2] 0.019 | encorafenib 0 | [3] -0.038 | alisertib -0.015 | [4] 0.011 | gefitinib -0.003 | lapatinib -0.007 | pictilisib 0.007 | crizotinib 0.021 | duvelisib 0.022 | gandotinib -0.122 | tozasertib -0.023 | doramapimod -0.016 | bafetinib 0.004 | [6] -0.181

TSPAN13 (UniProt O95857)
Chain of UniProt O95857 (O95857 whole entry, looked up): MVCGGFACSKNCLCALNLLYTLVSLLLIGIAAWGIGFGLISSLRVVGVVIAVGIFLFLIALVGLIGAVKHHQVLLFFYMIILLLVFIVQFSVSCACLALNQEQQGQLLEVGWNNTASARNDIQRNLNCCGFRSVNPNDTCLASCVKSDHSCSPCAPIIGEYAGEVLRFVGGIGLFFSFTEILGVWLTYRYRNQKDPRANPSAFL
inactive: alvocidib -0.26 | Tubastatin A 0.046 | [1] -0.042 | defactinib 0.017 | [2] 0.299 | encorafenib -0.007 | [3] 0.049 | alisertib 0.003 | [4] 0.043 | gefitinib -0.003 | lapatinib 0.017 | pictilisib 0.015 | crizotinib 0.011 | duvelisib -0.241 | gandotinib 0.32 | tozasertib -0.207 | doramapimod 0.119 | bafetinib 0.038 | [6] 0.055
active: [5] -0.387

TFIP11 (UniProt Q9UBB9)
Chain of UniProt Q9UBB9 (Q9UBB9 whole entry, looked up): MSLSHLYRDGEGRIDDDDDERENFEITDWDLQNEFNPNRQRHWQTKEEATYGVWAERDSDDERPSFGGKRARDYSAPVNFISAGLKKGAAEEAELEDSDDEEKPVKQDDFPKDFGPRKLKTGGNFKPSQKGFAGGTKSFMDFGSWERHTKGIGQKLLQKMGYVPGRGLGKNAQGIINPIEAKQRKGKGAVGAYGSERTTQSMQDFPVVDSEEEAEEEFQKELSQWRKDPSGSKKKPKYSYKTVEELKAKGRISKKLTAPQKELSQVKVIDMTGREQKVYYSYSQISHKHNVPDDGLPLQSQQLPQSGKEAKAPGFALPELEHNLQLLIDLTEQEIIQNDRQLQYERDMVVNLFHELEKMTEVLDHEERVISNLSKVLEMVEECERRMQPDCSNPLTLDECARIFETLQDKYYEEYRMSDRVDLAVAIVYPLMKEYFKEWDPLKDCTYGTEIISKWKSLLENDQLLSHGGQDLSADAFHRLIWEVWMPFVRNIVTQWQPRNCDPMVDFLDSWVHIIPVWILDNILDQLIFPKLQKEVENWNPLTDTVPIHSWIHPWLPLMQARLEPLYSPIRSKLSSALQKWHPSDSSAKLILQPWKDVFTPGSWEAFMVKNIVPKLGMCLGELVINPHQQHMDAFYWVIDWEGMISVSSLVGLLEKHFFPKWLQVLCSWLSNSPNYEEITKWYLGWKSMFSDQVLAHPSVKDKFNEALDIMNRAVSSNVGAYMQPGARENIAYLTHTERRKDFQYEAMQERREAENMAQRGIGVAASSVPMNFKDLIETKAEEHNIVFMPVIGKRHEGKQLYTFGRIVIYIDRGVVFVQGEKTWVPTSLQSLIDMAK
active: [3] 0.381
inactive: alvocidib -0.013 | Tubastatin A -0.135 | [1] 0.024 | defactinib 0.061 | [2] -0.023 | encorafenib 0.042 | alisertib 0.062 | [4] 0.013 | gefitinib -0.041 | lapatinib -0.032 | pictilisib 0.061 | crizotinib -0.085 | [5] -0.031 | duvelisib -0.053 | gandotinib -0.097 | tozasertib 0.051 | doramapimod 0.043 | bafetinib -0.114 | [6] 0.06

TK1 (UniProt P04183)
Chain of UniProt P04183 (P04183 whole entry, looked up): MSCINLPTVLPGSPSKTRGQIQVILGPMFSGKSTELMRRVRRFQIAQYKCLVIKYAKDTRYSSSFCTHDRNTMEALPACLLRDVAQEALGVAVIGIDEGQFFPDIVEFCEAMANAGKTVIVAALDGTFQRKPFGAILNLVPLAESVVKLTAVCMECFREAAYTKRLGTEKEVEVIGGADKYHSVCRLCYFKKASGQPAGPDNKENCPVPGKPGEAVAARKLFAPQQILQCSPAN
inactive: alvocidib -0.051 | Tubastatin A 0.004 | [1] 0.006 | defactinib -0.011 | [2] 0.032 | encorafenib -0.018 | [3] -0.025 | alisertib -0.002 | [4] 0.017 | gefitinib 0.013 | lapatinib -0.006 | pictilisib 0.022 | crizotinib 0.022 | [5] -0.133 | duvelisib 0.023 | gandotinib 0.062 | tozasertib 0 | doramapimod 0 | bafetinib 0.009 | [6] 0.021

UBA1 (UniProt P22314)
inactive: alvocidib 0.012 | Tubastatin A -0.082 | [1] 0.007 | defactinib -0.011 | [2] -0.026 | encorafenib -0.017 | [3] 0.139 | alisertib 0.001 | [4] 0.002 | gefitinib -0.01 | lapatinib -0.005 | pictilisib -0.003 | crizotinib -0.037 | [5] -0.012 | duvelisib 0.011 | gandotinib -0.017 | tozasertib -0.005 | doramapimod 0.009 | bafetinib -0.017 | [6] 0.023

UBP1 (UniProt Q9NZI7)
Chain of UniProt Q9NZI7 (Q9NZI7 whole entry, looked up): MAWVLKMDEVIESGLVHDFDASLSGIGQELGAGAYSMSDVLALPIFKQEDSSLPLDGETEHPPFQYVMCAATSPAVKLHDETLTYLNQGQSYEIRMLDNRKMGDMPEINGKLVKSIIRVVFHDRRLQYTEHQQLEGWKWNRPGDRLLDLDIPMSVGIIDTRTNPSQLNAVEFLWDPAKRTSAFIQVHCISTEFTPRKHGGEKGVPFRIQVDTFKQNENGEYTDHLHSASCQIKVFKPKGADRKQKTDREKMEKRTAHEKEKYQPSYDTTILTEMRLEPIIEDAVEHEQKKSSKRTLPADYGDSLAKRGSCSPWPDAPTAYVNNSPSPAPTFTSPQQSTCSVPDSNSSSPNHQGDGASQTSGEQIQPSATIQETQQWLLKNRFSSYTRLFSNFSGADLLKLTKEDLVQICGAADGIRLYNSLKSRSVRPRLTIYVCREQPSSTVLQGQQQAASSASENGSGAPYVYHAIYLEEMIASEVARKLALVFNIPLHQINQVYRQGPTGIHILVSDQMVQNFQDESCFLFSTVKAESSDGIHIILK
inactive: alvocidib 0.049 | Tubastatin A -0.121 | [1] 0.058 | defactinib 0.077 | [2] 0.002 | encorafenib 0.115 | [3] 0.019 | alisertib 0.059 | [4] -0.011 | gefitinib -0.073 | lapatinib 0.049 | pictilisib -0.004 | crizotinib -0.202 | [5] 0.206 | duvelisib -0.025 | gandotinib -0.01 | tozasertib -0.043 | doramapimod 0.15 | bafetinib -0.029 | [6] -0.124

TMEM87A (UniProt Q8NBN3)
Chain of UniProt Q8NBN3 (Q8NBN3 whole entry, looked up): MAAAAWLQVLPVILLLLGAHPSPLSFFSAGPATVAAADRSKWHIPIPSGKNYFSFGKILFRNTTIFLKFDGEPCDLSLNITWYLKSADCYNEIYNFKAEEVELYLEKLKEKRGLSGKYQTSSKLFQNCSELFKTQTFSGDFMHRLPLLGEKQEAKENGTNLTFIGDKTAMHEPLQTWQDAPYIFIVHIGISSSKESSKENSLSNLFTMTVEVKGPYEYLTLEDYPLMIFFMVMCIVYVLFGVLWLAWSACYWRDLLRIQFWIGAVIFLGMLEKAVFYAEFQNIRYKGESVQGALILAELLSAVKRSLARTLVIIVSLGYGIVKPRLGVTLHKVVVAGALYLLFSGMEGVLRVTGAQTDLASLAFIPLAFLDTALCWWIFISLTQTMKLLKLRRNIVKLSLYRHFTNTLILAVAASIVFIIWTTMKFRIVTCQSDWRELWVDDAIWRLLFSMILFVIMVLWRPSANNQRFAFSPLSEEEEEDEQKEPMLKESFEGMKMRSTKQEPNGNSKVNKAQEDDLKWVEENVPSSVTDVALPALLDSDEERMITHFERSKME
active: gandotinib 0.242 | [6] 0.248
inactive: alvocidib -0.076 | Tubastatin A -0.013 | [1] -0.012 | defactinib -0.006 | [2] -0.017 | encorafenib 0.022 | [3] -0.045 | alisertib -0.02 | [4] 0.015 | gefitinib 0.022 | lapatinib -0.007 | pictilisib -0.015 | crizotinib 0.016 | [5] -0.082 | duvelisib 0.012 | tozasertib -0.029 | doramapimod 0.026 | bafetinib -0.007

TCAF2 (UniProt A6NFQ2)
Chain of UniProt A6NFQ2 (A6NFQ2 whole entry, looked up): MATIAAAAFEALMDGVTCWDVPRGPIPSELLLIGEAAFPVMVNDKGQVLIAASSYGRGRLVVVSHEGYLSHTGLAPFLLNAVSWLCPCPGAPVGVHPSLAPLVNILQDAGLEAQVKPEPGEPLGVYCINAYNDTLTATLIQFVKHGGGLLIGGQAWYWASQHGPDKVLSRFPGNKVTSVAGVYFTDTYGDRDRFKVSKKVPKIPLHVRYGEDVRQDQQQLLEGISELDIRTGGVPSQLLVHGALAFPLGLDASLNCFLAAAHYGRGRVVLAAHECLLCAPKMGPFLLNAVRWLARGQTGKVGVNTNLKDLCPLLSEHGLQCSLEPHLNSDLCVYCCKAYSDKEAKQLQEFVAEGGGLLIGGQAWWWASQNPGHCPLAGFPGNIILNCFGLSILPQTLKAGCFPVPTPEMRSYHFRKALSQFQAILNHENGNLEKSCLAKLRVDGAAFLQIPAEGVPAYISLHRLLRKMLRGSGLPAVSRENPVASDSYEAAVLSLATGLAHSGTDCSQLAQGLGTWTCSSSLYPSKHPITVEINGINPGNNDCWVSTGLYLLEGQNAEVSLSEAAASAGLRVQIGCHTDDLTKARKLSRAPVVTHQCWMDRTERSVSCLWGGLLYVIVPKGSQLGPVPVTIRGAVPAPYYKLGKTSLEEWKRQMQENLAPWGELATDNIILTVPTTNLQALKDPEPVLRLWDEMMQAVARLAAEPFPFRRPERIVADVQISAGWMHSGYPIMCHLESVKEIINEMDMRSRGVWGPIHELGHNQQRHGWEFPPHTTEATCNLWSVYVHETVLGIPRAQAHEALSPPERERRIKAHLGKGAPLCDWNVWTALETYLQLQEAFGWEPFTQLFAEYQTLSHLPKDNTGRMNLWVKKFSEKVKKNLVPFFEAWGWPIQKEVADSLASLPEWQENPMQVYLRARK
inactive: alvocidib -0.016 | Tubastatin A -0.183 | [1] -0.026 | defactinib 0.067 | [2] -0.026 | encorafenib 0.006 | [3] 0.044 | alisertib 0.03 | [4] -0.067 | gefitinib -0.042 | lapatinib 0.024 | pictilisib -0.017 | crizotinib -0.108 | [5] -0.02 | duvelisib 0.004 | gandotinib -0.098 | tozasertib 0.008 | doramapimod -0.03 | bafetinib -0.048 | [6] 0.041

UGDH (UniProt O60701)
Chain of UniProt O60701 (O60701 whole entry, looked up): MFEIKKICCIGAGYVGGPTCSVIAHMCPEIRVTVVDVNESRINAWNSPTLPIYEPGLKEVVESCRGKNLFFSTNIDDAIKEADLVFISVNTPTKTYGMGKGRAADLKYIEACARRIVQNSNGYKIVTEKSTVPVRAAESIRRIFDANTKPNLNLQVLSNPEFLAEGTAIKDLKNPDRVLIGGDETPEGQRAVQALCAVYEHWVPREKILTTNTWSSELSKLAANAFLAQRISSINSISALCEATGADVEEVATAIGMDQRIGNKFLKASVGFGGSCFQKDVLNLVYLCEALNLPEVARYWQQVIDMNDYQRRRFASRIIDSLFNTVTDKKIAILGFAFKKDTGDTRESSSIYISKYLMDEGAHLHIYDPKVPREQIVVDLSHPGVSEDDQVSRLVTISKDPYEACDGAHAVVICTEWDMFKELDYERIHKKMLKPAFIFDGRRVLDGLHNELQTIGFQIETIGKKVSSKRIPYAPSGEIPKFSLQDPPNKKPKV
inactive: alvocidib 0.023 | Tubastatin A -0.151 | [1] 0.015 | defactinib 0.071 | [2] -0.132 | encorafenib 0.047 | [3] 0.037 | alisertib -0.025 | [4] -0.004 | gefitinib -0.042 | lapatinib 0.009 | pictilisib -0.021 | crizotinib -0.015 | [5] 0.037 | duvelisib -0.063 | gandotinib -0.067 | tozasertib -0.073 | doramapimod -0.053 | bafetinib -0.019 | [6] -0.022
